From PubChem BioAssay (NCATS)
A number with no mark means an inactive call. Results filed as inconclusive are left out. Activity calls are given as the source filed them. Unless noted, the call rests on the fitted dose curve; in most records, active means well fitted curve in the direction sought with a large enough effect; inconclusive means small, poorly fitted or top-dose-only effect, or another doubt; inactive means no such curve, though single readings can be large; an effect the other way counts as inactive or inconclusive.

What was measured:
[1] = biological target: Lysosomal acid glucosylceramidase (Homo sapiens) (UniProt P04062); assay: Glucocerebrosidase-p2 (AID 348; in the data active means potency below about 10 µM; further: potency means the concentration at half of the fitted maximal effect); settings: purified GBA, blue fluorogenic substrate, 40 min
Lysosomal acid glucosylceramidase (Homo sapiens), sequence (P04062 whole entry, looked up): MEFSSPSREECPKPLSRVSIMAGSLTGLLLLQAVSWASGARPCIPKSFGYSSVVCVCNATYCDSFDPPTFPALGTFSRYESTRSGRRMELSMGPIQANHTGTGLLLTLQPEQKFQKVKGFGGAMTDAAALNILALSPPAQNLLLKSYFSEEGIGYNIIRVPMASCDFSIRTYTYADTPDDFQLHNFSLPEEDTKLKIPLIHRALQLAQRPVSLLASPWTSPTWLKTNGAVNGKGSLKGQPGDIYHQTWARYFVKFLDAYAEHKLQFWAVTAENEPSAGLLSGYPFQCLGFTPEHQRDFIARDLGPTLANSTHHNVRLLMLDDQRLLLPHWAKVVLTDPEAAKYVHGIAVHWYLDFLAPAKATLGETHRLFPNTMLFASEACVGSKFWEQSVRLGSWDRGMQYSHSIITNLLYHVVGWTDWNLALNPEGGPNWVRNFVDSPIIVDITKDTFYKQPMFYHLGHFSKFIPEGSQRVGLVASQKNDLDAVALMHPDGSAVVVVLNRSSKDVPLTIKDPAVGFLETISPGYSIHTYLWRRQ
Method in brief: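 Normal human glucocerebrosidase (0.2 nM) with blue fluorogenic substrate (80 uM final) in citrate/phosphate pH 5.9 with 10mM sodium taurocholate, 0.01% tween-20; 40 min RT, NaOH/glycine stop; fluorescence Ex 365/Em 440; AC50 from a titration from 0.6 nM upwards.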

[2] = NFAT Signaling Pathway (AID 444; active means well fitted curve in either direction with a large enough effect, not every such curve was filed as active;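 further: carbachol stimulus at about its EC50 of 1 µM final; on the % scale 0 is the no-effect control and ±100 the full control effect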); settings: Jurkat NFAT-bla M1, carbachol, beta-lactamase ratio, 5 h; at 7.69 µM (top of the series) unless noted
Method in brief: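 Jurkat cells with NFAT-driven β-lactamase reporter and co-expressed M1 receptor, stimulated with carbachol (final 1 uM, ~EC50), compound titration, 5 h at 37 °C. CCF4 loaded 1 h at RT; 460/530 nm ratio gave %activity and AC50.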

[3] = Stat Signaling Pathway (AID 446; active means well fitted curve in either direction with a large enough effect, not every such curve was filed as active;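 further: ME-180 cervical cancer cells given 40 pM IL-6 alongside compound; SIE-controlled beta-lactamase reporter measured as 460/530 nm FRET emission ratio; on the % scale 0 is the no-effect control and ±100 the full control effect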); settings: ME-180 SIE beta-lactamase reporter, IL-6 stimulated, 5 h; at 7.69 µM (top of the series) unless noted
Method in brief: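 Normalization used AC90 stimulation (300 pM IL-6) and AC90 inhibition (125 nM pan-JAK inhibitor at 40 pM IL-6). The underlying signal is SIE-driven beta-lactamase in ME-180 cells after 5 h IL-6 exposure with compound.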

[4] = biological target: Glucocorticoid receptor (Homo sapiens) (UniProt P04150); assay: GR-GFP Redistribution (AID 450;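 active means compounds whose dose series gives a full or clear partial fitted curve of increased nuclear translocation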; further: potency means the concentration at half of the fitted maximal effect); settings: U2OS GR-GFP nuclear translocation, laser cytometry, 2 h
Glucocorticoid receptor (Homo sapiens), sequence (P04150 whole entry, looked up, the tested form may be a part): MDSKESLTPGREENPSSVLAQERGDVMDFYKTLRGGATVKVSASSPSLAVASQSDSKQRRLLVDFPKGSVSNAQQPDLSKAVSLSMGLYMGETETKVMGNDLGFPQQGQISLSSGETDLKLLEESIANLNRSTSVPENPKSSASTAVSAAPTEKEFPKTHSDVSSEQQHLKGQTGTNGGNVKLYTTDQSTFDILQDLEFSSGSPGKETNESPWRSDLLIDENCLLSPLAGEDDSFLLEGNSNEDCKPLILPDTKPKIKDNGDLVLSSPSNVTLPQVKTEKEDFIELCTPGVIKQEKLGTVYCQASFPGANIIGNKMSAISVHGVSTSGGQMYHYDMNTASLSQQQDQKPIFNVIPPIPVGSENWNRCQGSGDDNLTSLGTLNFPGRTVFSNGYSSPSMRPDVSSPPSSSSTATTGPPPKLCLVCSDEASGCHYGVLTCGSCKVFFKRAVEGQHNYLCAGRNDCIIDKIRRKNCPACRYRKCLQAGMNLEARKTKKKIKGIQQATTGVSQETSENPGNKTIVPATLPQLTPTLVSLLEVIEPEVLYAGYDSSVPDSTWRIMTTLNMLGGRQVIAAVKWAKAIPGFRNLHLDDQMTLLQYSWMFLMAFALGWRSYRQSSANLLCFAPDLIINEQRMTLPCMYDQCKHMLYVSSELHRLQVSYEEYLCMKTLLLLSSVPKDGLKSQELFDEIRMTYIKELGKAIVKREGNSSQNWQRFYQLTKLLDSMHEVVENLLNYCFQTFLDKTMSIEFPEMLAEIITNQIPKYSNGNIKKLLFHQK

[5] = biological target: Glucocorticoid receptor (Homo sapiens) (UniProt P04150); assay: GR-EFC Redistribution (AID 451; calls by dose curve; further: potency means the concentration at half of the fitted maximal effect); settings: CHO-K1 GR-EFC translocation, beta-gal luminescence, 2 h
Method in brief: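 CHO-K1 cells expressing nuclear EA and GR-ED fragments of b-gal; compounds titrated up to 46 uM final, 2 h at 37 C. GR nuclear translocation read as complemented b-gal luminescence after 1 h RT detection.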

[6] = biological target: Mitogen-activated protein kinase 10 (Mus musculus) (UniProt Q61831); assay: JNK3 AlphaScreen Assay (AID 530; active means well fitted curve in either direction with a large enough effect, not every such curve was filed as active;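 further: kinase came from lysate of stimulated human HepG2 cells; signal reports phosphorylation of biotinylated GST-cJun 1-79 at Ser73 with 10 µM ATP; on the % scale 0 is the no-effect control and ±100 the full control effect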); settings: JNK3 lysate, c-Jun phosphorylation; series mostly up to 57.1 µM
Method in brief: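 Activity was read by AlphaScreen after JNK3-containing HepG2 lysate (cytokine pre-activated) phosphorylated biotinylated GST-cJun with 10 uM ATP at room temperature. Phospho-Ser73 cJun antibody with Protein-A acceptor beads provided detection.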

[7] = biological target: Dual specificity protein kinase CLK4 (Homo sapiens) (UniProt Q9HAZ1); assay: qHTS Assay for Inhibitors of CDC-like Kinase 4 (Kinase-Glo Assay) (AID 1770); settings: recombinant Clk4, Kinase-Glo ATP depletion luminescence; series mostly up to 66.7 µM; further: nearly all actives have a fitted effect of over 65% in size; further: potency means the concentration at half of the fitted maximal effect
Dual specificity protein kinase CLK4 (Homo sapiens), sequence (Q9HAZ1 whole entry, looked up): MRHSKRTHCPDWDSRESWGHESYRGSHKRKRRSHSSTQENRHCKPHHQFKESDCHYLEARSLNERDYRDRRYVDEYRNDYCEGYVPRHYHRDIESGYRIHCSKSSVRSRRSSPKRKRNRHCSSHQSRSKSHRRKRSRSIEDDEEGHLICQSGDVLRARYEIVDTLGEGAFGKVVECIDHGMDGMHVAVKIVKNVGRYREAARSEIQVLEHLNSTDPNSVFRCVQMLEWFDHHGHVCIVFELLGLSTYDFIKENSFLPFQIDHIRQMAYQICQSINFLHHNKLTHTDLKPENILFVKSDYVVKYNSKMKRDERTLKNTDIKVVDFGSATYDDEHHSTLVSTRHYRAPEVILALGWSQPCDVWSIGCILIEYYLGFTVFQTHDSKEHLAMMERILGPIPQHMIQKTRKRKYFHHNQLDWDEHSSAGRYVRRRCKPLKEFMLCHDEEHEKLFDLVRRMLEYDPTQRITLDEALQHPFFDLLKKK
Method in brief: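 25 nM Clk4 with 100 uM RS repeat peptide and 1 uM ATP (final) in Tris pH7.5, 10 mM MgCl2, 4.5 h at room temperature. Remaining ATP measured by Kinase-Glo luciferase luminescence.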

[8] = biological target: Dual specificity protein kinase CLK4 (Homo sapiens) (UniProt Q9HAZ1); assay: qHTS Assay for Inhibitors of CDC-like Kinase 4 (ADP-FP Assay) (AID 1795); settings: Transcreener ADP fluorescence polarization; series mostly up to 50 µM; further: nearly all actives have a fitted effect of over 60% in size; further: potency means the concentration at half of the fitted maximal effect
Method in brief: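 Recombinant Clk4 (6.25 nM) phosphorylated 100 uM RS repeat peptide with 1 uM ATP in 25 mM Tris pH 7.5, 10 mM MgCl2, 0.5 mM EGTA, 2.5 mM DTT, 0.01% Triton X-100 for 1 h. ADP was detected by Transcreener ADP2 competitive fluorescence polarization after 30 min at room temperature.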

[9] = biological target: Ubiquitin carboxyl-terminal hydrolase 1 (Homo sapiens) (UniProt O94782); assay: Inhibitors of USP1/UAF1: Pilot qHTS (AID 504865); settings: purified USP1/UAF1, Ub-rhodamine cleavage fluorescence; series mostly up to 54.9 µM;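 further: rhodamine fluorescence freed from ubiquitin-rhodamine substrate followed over time; top concentration of the series differs between compounds; on the % scale 0 is the no-effect control and ±100 the full control effect; nearly all actives have a fitted effect of over 35% in size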
Ubiquitin carboxyl-terminal hydrolase 1 (Homo sapiens), sequence (O94782 whole entry, looked up): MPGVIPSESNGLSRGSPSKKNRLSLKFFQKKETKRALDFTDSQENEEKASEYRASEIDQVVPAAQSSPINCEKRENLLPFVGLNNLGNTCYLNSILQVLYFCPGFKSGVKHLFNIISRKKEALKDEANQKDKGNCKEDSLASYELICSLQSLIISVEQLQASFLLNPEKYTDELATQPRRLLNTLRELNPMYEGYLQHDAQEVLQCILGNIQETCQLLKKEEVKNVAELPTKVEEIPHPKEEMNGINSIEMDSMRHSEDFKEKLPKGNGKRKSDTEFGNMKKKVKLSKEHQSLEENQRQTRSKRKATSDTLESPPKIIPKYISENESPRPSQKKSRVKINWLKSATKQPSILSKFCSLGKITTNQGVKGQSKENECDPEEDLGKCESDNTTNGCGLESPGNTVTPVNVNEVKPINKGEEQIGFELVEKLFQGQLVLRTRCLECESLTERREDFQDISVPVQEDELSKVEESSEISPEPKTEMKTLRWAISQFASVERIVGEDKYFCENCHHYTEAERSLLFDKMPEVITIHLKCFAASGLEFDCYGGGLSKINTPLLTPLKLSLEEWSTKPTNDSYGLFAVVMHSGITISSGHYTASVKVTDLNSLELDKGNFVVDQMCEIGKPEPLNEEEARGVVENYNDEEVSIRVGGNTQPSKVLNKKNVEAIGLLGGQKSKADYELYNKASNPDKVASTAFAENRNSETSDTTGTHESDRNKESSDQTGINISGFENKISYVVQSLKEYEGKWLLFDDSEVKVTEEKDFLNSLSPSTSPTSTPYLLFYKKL
Method in brief: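 USP1/UAF1 complex at 1 nM preincubated 15 min at room temperature with compound, then Ub-Rho substrate added at 150 nM final. Fluorescence (480/540 nm) read kinetically in 50 mM HEPES pH 7.8, 0.5 mM EDTA, 1 mM TCEP, 0.1 mg/ml BSA, 0.01% Tween-20.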

[10] = Primary qHTS for small molecule stabilizers of the endoplasmic reticulum resident proteome: Secreted ER Calcium Modulated Protein (SERCaMP) assay (AID 1508630); settings: SH-SY5Y GLuc-SERCaMP (Gaussia luciferase released on ER calcium loss) secretion, thapsigargin, luminescence; series mostly up to 38.4 µM; further: on the % scale 0 is the no-effect control and ±100 the full control effect
Method in brief: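 The SH-SY5Y reporter protocol was run at 3 concentrations up to 38.3 uM (primary) or 11 concentrations (follow-up): 16 h compound, 100 nM thapsigargin for 4 h, then extracellular luciferase luminescence.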

[11] = AP1 Signaling Pathway (AID 357; active means well fitted curve in either direction with a large enough effect, not every such curve was filed as active); settings: ME-180 AP-1-bla reporter, EGF-induced, beta-lactamase ratio, 5 h; at 7.69 µM (top of the series) unless noted
Method in brief: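 Titration-series screen for positive or negative modulators of EC50 EGF-induced signaling in ME-180 cells carrying an AP-1-driven beta-lactamase reporter. After 5 hours at 37 degrees Celsius, CCF4 460nm/530nm emission ratio gave %Activity; AC50 values derived.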

[12] = biological target: Cytochrome P450 1A2 (Homo sapiens) (UniProt P05177); assay: p450-cyp1a2 (AID 410; calls by dose curve; further: potency means the concentration at half of the fitted maximal effect); settings: recombinant CYP1A2, luciferin-ME demethylation, luminescence; series mostly up to 57 µM
Cytochrome P450 1A2 (Homo sapiens), sequence (P05177 whole entry, looked up): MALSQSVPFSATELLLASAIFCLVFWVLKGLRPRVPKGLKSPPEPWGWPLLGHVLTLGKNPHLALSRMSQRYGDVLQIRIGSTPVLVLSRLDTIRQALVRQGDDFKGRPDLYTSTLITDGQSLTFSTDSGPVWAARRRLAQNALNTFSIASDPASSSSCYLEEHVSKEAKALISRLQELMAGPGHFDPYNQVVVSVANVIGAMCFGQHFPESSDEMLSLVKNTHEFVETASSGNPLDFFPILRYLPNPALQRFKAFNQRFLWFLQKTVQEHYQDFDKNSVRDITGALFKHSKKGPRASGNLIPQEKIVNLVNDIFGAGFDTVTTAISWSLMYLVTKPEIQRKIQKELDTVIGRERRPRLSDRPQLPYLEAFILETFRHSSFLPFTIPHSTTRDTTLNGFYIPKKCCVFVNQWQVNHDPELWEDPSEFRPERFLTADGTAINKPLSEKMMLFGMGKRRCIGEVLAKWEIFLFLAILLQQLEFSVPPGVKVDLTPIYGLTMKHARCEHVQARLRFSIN
Method in brief: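 Luminescent demethylation readout: Luciferin-ME (100uM, equal to Km) turned over by 20nM CYP1A2 for 60 min at room temperature after NADPH regeneration addition, following 10 min compound preincubation. Normalization used 57 uM furafylline as full inhibition.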

[13] = biological target: Cytochrome P450 3A4 (Homo sapiens) (UniProt P08684); assay: qHTS Assay for Activators of Cytochrome P450 3A4 (AID 885); settings: recombinant CYP3A4, Luciferin-PPXE luminescence, 60 min; series mostly up to 57.1 µM; further: nearly all actives have a fitted effect of over 65% in size
Cytochrome P450 3A4 (Homo sapiens), sequence (P08684 whole entry, looked up): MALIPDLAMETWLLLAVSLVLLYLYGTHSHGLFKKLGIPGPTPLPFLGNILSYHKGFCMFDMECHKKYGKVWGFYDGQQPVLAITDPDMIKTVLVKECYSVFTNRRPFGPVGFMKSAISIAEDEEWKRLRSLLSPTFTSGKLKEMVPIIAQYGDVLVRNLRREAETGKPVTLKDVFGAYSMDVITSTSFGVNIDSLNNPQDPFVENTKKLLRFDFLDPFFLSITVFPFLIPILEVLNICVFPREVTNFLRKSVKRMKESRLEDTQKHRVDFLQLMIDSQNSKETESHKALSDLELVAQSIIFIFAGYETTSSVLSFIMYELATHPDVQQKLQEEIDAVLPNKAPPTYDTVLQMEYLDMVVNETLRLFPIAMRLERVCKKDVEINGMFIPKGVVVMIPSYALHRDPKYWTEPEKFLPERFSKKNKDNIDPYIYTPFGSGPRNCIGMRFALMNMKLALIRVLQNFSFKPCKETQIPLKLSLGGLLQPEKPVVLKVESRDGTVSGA
Method in brief: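 Human CYP3A4 dealkylates Luciferin-PPXE to luciferin, which luciferase detection converts to light. Substrate was at its KM (25uM), buffer 200mM KPO4, reaction 60 min at RT.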

[14] = biological target: 3',5'-cyclic-AMP phosphodiesterase 4B (Homo sapiens) (UniProt Q07343); assay: qHTS Assay for Inhibitors of PDE-IV (AID 607; active means well fitted activation curve with a large enough effect in the main read-out, with a control signal flat, not every such curve was filed as active; further: % of control where 0% means no effect); settings: HEK293 ACTOne CNG channel cells, membrane potential fluorescence; series mostly up to 22.9 µM
3',5'-cyclic-AMP phosphodiesterase 4B (Homo sapiens), sequence (Q07343 whole entry, looked up): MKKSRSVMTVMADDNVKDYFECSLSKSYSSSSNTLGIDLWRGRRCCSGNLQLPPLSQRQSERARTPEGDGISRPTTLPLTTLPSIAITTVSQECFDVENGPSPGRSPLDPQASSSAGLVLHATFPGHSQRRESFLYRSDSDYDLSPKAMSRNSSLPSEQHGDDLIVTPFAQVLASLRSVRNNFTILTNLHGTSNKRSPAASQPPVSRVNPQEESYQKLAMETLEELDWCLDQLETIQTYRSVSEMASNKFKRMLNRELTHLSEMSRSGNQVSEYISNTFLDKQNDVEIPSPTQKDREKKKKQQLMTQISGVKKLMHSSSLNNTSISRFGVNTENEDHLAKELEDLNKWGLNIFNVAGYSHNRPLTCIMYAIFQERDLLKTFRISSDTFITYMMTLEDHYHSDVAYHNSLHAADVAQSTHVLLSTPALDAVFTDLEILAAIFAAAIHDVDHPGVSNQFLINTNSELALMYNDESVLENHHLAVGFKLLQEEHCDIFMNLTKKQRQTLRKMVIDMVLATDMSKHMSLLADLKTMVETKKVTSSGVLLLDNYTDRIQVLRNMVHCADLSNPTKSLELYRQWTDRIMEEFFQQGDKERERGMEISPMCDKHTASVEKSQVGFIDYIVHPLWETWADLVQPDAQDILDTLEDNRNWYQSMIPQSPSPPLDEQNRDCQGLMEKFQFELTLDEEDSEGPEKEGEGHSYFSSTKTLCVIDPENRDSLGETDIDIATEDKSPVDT
Method in brief: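 HEK293 ACTOne cells with CNG channel (1000/well), endogenous PDE4; membrane potential dye, compounds up to 22.9 uM final. Fluorescence Ex 535/Em 590; RO 20-1724 (100 uM final) as reference.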

[15] = biological target: Cytochrome P450 2D6 (Homo sapiens) (UniProt P10635); assay: qHTS Assay for Inhibitors and Substrates of Cytochrome P450 2D6 (AID 891); settings: recombinant CYP2D6, luciferin-ME EGE luminescence; series mostly up to 57.1 µM; further: potency means the concentration at half of the fitted maximal effect; nearly all actives have a fitted effect of over 60% in size
Method in brief: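 Luminescent read-out of luciferin formed by 5 nM human CYP2D6 demethylating 30 uM Luciferin-ME EGE (Km level) over 60 min at room temperature after NADPH regeneration addition. Data normalized to full inhibition by 1.43 uM quinidine.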

[16] = biological target: Cytochrome P450 3A4 (Homo sapiens) (UniProt P08684); assay: qHTS Assay for Inhibitors and Substrates of Cytochrome P450 3A4 (AID 884); settings: recombinant CYP3A4, Luciferin-PPXE luminescence; series mostly up to 57.1 µM; further: nearly all actives have a fitted effect of over 50% in size; further: potency means the concentration at half of the fitted maximal effect
Method in brief: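 Luminescent readout of luciferin produced by CYP3A4 (20 nM) dealkylation of Luciferin-PPXE, 25 uM (its KM). NADPH-driven reaction ran 60 min at RT after 10 min compound preincubation; data scaled to 57 uM ketoconazole as 100% inhibition.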

[17] = biological target: Cytochrome P450 2C19 (Homo sapiens) (UniProt P33261); assay: qHTS Assay for Inhibitors and Substrates of Cytochrome P450 2C19 (AID 899); settings: recombinant CYP2C19, luciferin-H EGE luminescence; series mostly up to 57.1 µM; further: potency means the concentration at half of the fitted maximal effect; nearly all actives have a fitted effect of over 60% in size
Cytochrome P450 2C19 (Homo sapiens), sequence (P33261 whole entry, looked up): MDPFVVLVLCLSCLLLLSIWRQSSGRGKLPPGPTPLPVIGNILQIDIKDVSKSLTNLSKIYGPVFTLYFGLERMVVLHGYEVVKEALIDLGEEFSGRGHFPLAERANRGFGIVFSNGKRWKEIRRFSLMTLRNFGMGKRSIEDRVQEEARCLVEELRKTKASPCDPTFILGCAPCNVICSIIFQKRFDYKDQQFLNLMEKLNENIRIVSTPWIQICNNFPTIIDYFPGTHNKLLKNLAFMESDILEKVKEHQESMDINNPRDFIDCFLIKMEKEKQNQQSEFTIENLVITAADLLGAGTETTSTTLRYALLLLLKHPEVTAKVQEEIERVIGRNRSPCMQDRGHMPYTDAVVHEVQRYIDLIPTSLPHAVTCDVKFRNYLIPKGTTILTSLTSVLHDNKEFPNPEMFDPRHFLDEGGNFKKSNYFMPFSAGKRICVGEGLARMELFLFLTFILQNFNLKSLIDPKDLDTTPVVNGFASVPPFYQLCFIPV
Method in brief: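 5 nM human CYP2C19 with 10uM Luciferin-H EGE (at KM) in 50mM KPO4, compound preincubated 10 min at 37C, then NADPH regeneration for 60 min at 37C. Luciferin read by luminescence after detection reagent; normalized to 57uM ketoconazole as full inhibition.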

[18] = qHTS Assay for Identification of Small Molecule Agonists for Hypoxia Response Element Signaling Pathway (AID 914; active means well fitted activation curve with a large enough effect in the signal ratio, with a control signal flat, not every such curve was filed as active; the % refers to the signal ratio; further: % of control where 0% means no effect); settings: ME-180 (cervical carcinoma) HRE-bla reporter, beta-lactamase ratio, CoCl2, 17 h; activation: hits give high values
Method in brief: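 In Opti-MEM containing 0.5% dialyzed FBS and 10 mM HEPES, ME-180 HRE-bla cells received a compound titration and EC50 CoCl2. They were incubated 17 hours, then CCF4-loaded 2.5 hours at room temperature before ratio reading.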

Structure (SMILES): c1nc(N2CCOCC2)c2cc(-c3ccoc3)ccc2n1
- Potency [1]: > 11.4 µM
- activity change, negative = inhibition [2]: 17.9%
- activity, negative = inhibition [3]: -19.4%
- Potency [4]: > 46 µM
- Potency [5]: > 46 µM
- Potency [6]: inactive
- Potency [7]: 0.224 µM (active)
- Potency [8]: 0.178 µM (active)
- Potency [9]: inactive
- outcome [10]: inactive

Structure (SMILES): COCCn1c(=O)c(-c2cccs2)nc2cncnc21
- Potency [1]: > 11.4 µM
- activity change, negative = inhibition [11]: -17.4%
- Potency [12]: 3.16 µM (active)
- activity change, negative = inhibition [2]: 11.8%
- activity, negative = inhibition [3]: -2.25%
- Potency [4]: > 9.22 µM
- Potency [6]: inactive
- Potency [13]: inactive
- Potency [7]: inactive
- Potency [8]: inactive
- Potency [9]: inactive
- outcome [10]: inactive

Structure (SMILES): CCNc1ncc2nc(-c3cc(F)cc(F)c3)c(=O)n(CCC#N)c2n1
- Potency [1]: > 11.4 µM
- activity change, negative = inhibition [2]: -24.5%
- Potency [4]: > 9.22 µM
- Potency [5]: > 46 µM
- Potency [6]: inactive
- Potency [14]: inactive
- Potency [15]: 0.0631 µM (active)
- Potency [7]: 31.6 µM (active)
- Potency [8]: inactive
- Potency [9]: inactive
- outcome [10]: inactive

Structure (SMILES): Clc1ccccc1-c1cc(NCc2ccccc2)ncn1
- Potency [1]: > 11.4 µM
- activity change, negative = inhibition [11]: 0.871%
- Potency [12]: 3.98 µM (active)
- activity change, negative = inhibition [2]: 1.92%
- activity, negative = inhibition [3]: 4.36%
- Potency [4]: > 46 µM
- Potency [5]: > 46 µM
- Potency [6]: inactive
- Potency [16]: inactive
- Potency [17]: 7.94 µM (active)
- Potency [7]: 25.1 µM (active)
- outcome [10]: inactive

Structure (SMILES): c1nc(NCCN2CCOCC2)c2cc(-c3ccoc3)ccc2n1
- Potency [1]: > 11.4 µM
- activity change, negative = inhibition [11]: -17.7%
- Potency [12]: 12.6 µM (active)
- activity change, negative = inhibition [2]: -0.57%
- activity, negative = inhibition [3]: -6.63%
- Potency [4]: > 46 µM
- Potency [5]: > 46 µM
- Potency [6]: inactive
- Potency [14]: inactive
- Potency [13]: inactive
- Potency [15]: 2 µM (active)
- Potency [7]: 0.708 µM (active)
- Potency [8]: 0.355 µM (active)
- Potency [9]: inactive
- outcome [10]: inactive

Structure (SMILES): c1csc(CNc2ncncc2-c2ccoc2)c1
- Potency [1]: > 11.4 µM
- activity change, negative = inhibition [11]: -12.1%
- Potency [12]: 2 µM (active)
- activity change, negative = inhibition [2]: 3.52%
- activity, negative = inhibition [3]: -10.5%
- Potency [4]: > 46 µM
- Potency [5]: > 46 µM
- Potency [6]: inactive
- Potency [14]: inactive
- Potency [16]: 2 µM (active)
- Potency [13]: inactive
- activation [18]: 2.26%
- Potency [7]: inactive
- Potency [9]: inactive
- outcome [10]: inactive

Structure (SMILES): Cc1noc(C)c1-c1nc(NCCN2CCOCC2)c2ccccc2n1
- activity change, negative = inhibition [11]: -2.23%
- Potency [12]: 2.51 µM (active)
- activity, negative = inhibition [3]: -0.501%
- Potency [4]: > 46 µM
- Potency [5]: > 46 µM
- Potency [6]: inactive
- Potency [14]: inactive
- Potency [13]: inactive
- Potency [17]: 7.94 µM (active)
- Potency [7]: inactive
- Potency [8]: inactive
- Potency [9]: inactive
- outcome [10]: inactive

Structure (SMILES): COc1ccccc1CCn1c(=O)c(-c2cn(C)c3ccccc23)nc2cncnc21
- Potency [1]: > 11.4 µM
- Potency [12]: 1.26 µM (active)
- activity change, negative = inhibition [2]: 19%
- Potency [4]: > 9.22 µM
- Potency [14]: inactive
- Potency [16]: 2.51 µM (active)
- Potency [13]: inactive
- Potency [17]: 0.316 µM (active)
- Potency [7]: inactive
- Potency [8]: inactive
- Potency [9]: inactive
- outcome [10]: inactive
